PubChem BioAssay AID1135 (Sanford-Burnham Center for Chemical Genomics, 2008)
In all, about 200,000 compounds went through this assay and about 65 (0.03%) were called active. Only a selection was taken, and actives are over-represented in it overall. Unmarked numbers belong to inactive results.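 How the source made its calls: active means over 50% inhibition of tissue-nonspecific alkaline phosphatase at 20 µM in the single-dose screen; inactive means the rest.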

Biological target: Alkaline phosphatase, tissue-nonspecific isozyme (Homo sapiens) (UniProt P05186)
Assay: human TNAP enzyme inhibitors, primary screen, biochemical, luminescent, high phosphate acceptor level, uHTS (AID 1135);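 further: plate controls were DMSO wells for no effect and EDTA-quenched wells as full inhibition for full effect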
Conditions: purified TNAP, CDP-star luminescence, 1 M DEA; at 20 µM; active compounds read high

Alkaline phosphatase, tissue-nonspecific isozyme (Homo sapiens), sequence (P05186 whole entry, looked up): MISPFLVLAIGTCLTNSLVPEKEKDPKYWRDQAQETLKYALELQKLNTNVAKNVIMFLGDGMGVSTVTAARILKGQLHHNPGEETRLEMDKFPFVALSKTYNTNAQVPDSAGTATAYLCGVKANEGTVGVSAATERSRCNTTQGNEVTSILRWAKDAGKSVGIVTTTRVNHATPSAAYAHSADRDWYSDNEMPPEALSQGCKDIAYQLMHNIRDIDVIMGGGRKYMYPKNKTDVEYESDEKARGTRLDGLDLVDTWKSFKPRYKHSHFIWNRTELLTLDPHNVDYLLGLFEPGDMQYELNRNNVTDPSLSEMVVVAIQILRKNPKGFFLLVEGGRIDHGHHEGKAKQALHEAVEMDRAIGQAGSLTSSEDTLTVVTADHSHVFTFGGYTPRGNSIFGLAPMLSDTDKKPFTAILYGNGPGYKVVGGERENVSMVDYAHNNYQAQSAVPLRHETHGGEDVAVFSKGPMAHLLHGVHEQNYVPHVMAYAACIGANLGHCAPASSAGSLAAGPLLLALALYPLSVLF

| Structure (SMILES) | inhibition |
| --- | --- |
| Cc1ccc([N+](=O)[O-])c(OCCCNCC(C)O)c1 (stereo unspecified) | -0.7% |
| Cn1cnnc1Sc1ccc(S(C)(=O)=O)cc1[N+](=O)[O-] | 3.1% |
| CCOc1ccc(NC(=O)CSc2ncnc3c2sc2ccccc23)cc1 | -1.9% |
| CC/C(Cc1ccccc1)=N/NC(=O)CCn1nnc2ccccc21 | -4.6% |
| CCOn1c(=O)c(=O)n(O)c2ccccc21 | -6.3% |
| CCc1ccc(CN2C(=O)c3ccccc3C2C(=O)NCC2CCCO2)cc1 (stereo unspecified) | 2.3% |
| COCCCNC(=O)CNC(=S)N(Cc1cc(OC)c(OC)c(OC)c1)C1CCCC1 | -4.1% |
| CC1(C)CC(=O)CC2(C1)NCC(c1ccccc1Cl)c1c2[nH]c2ccccc12 (stereo unspecified) | -3.4% |
| COc1ccccc1Oc1ccc(N/C=C2/CCCC2=O)cc1 | -1.1% |
| Cc1nc(CC(=O)NNS(=O)(=O)c2ccc(F)c(Cl)c2)cs1 | -6.6% |
| NS(=O)(=O)c1ccc(NC(=O)/C=C/c2ccccc2Cl)cc1 | 6.2% |
| O=C(CCCCCNC(=O)c1ccccc1)N/N=C/c1ccccc1 | -6.8% |
| CC1=C[C@H]2Cc3cc(C)cc(C)c3S(=O)(=O)[C@@H]2C=C1 | 1.3% |
| CN(C)c1ccc(/C=N/NC(=O)C(O)c2ccc(Br)cc2)cc1 (stereo unspecified) | -1.9% |
| C=CCNc1nc(Nc2ccc(Cl)cc2)nc(OC)n1 | -3% |
| O=C(O)c1ccc(N/N=C/c2ccc3ncccc3c2)cc1 | 0.7% |
| COCCN(CCOC)S(=O)(=O)c1ccc(/C(O)=C(\C#N)c2nc3ccccc3[nH]2)cc1 | -5.5% |
| CC(C)Oc1ccc(Cc2n[nH]c(=S)n2Cc2ccccc2)cc1Cl | -3.4% |
| CCOc1ccc(C(=O)NC(=S)Nc2ccc(N3CCOCC3)c(Cl)c2)cc1[N+](=O)[O-] | 1.7% |
| O=C(Nc1ccccc1C(=O)N1CCOCC1)c1ccc(Cl)cc1 | -6.3% |
| O=c1c(-c2ccccc2)coc2cc(O)ccc12 | -6.9% |
| OC(CN=c1sc2ccccc2n1CC(O)COc1ccccc1)COc1ccccc1 (stereo unspecified) | -2% |
| CCn1c(C(C)NC(=O)c2ccc(C)cc2)n[nH]c1=S (stereo unspecified) | -0.4% |

| Structure (SMILES) | inhibition |
| --- | --- |
| Cc1cccc(C2=N/C(=C/c3cccs3)C(=O)O2)c1 | -2.6% |
| c1ccc2c(NC3C4CC5CC(C4)CC3C5)nc(N3CCOCC3)nc2c1 (stereo unspecified) | -4.8% |
| Cc1cccc(NC(=S)Nc2ccc(Cl)c(Cl)c2)c1 | -5.2% |
| CCCCN(C)CCNC(=O)CSCc1ccc(C)cc1 | -5.4% |
| COc1ccc(/C=C/C(=O)c2cc(Br)ccc(=O)c2O)cc1 | 12.7% |
| CCOc1ccc(C(c2c(C)[nH][nH]c2=O)c2c(C)[nH][nH]c2=O)cc1OCC | 71.4% (active) |
| CCn1c(SCC(=O)N/N=C/C=C/c2ccccc2[N+](=O)[O-])nnc1-c1ccccc1 | 1.3% |
| Cc1[nH][nH]c(=O)c1C(c1ccc(-c2ccc(Cl)cc2)o1)c1c(C)[nH][nH]c1=O | 10.3% |
| COc1ccc(NC(=O)CN(Cc2ccccc2)S(C)(=O)=O)cc1OC | -3.6% |
| CCCCn1c(N)c(N(CC)C(=O)/C=C/c2ccco2)c(=O)[nH]c1=O | 1.1% |
| CC(=O)c1c(C)[nH]c(C(=O)OCC(=O)Nc2sc3c(c2C#N)CCCC3)c1C | 50.6% (active) |
| Cc1nnc(SC(C(=O)Nc2cc(Cl)cc(Cl)c2)c2ccccc2)[nH]c1=O (stereo unspecified) | 2.4% |
| O=C(CN1CCN(c2ccc(Cl)cc2)CC1)NCc1cccs1 | -1.4% |
| CC(=O)c1sc(N/N=C/c2ccc(C(C)C)cc2)nc1C | 13.5% |
| COc1cccc(C(=O)Oc2cc(C)[nH]c(=O)c2[N+](=O)[O-])c1 | -4.1% |
| C(=N\N1CCN(c2ccccn2)CC1)/C1=C(N2CCOCC2)C(=C/c2ccccc2)/CC1 | -0.3% |
| Cc1ccc(SCCC(=O)NC(C(C)C)C(C)C)cc1 | -0.8% |
| O=C(COc1ccc(Cl)cc1)NCc1nnc(SCC(=O)NCC2CCCO2)o1 (stereo unspecified) | -2.4% |
| C=CCNc1scc(-c2ccccc2)[n+]1CC=C | -7.7% |
| CCOc1ccc(S(=O)(=O)Nc2ccncc2)c(C)c1C | -3.2% |
| Cc1nnc(SCc2cccc(Cl)c2)n(N)c1=O | -2.2% |
| COc1cc2sc(C)nc2cc1C | -3.9% |
| C/C(=N\N=C(N)N)c1ccc(Cl)cc1 | -5.8% |

| Structure (SMILES) | inhibition |
| --- | --- |
| O=c1oc(/C=C/c2ccccc2)nc2ccccc12 | 0% |
| CN1CCN(C(=O)/C(=C\c2ccc3c(c2)OCO3)NC(=O)c2cccs2)CC1 | -3.5% |
| CCOC(=O)/C(=N\Nc1cc(Cl)ccc1Cl)N1CCN(C)CC1 | 3.4% |
| Oc1ccc(/C=N/N(Cc2ccccc2)c2ccccc2)cc1 | -6.2% |
| CCOC(=O)c1[nH]ncc1CN1CCCC(C(=O)c2ccc(OC)cc2C)C1 (stereo unspecified) | -5.9% |
| CCN(CC)P(=O)(Nc1ccc(SC(F)F)cc1)c1ccc(N(C)C)cc1NC(=O)c1ccco1 (stereo unspecified) | -7.3% |
| Cc1cccc(C(=O)OCC(=O)Nc2sc3c(c2C#N)CCC3)c1 | 5.2% |
| Cc1ccccc1Nc1nc(N)nc(CSc2nnc3ccccn23)n1 | -3.4% |
| COc1cccc(C2CC(c3ccccc3)=NN2S(=O)(=O)c2ccccc2)c1OC (stereo unspecified) | -5.8% |
| COc1ccc(OC)c(S(=O)(=O)Nc2cccc(-c3ccc4nncn4n3)c2)c1 | -3.7% |
| Cc1cccc(NC(=O)c2ccc3nsnc3c2)c1C | -1.2% |
| CCSc1ccccc1C(=O)Nc1ccc2c(c1)OCO2 | -5.5% |
| S=C(NCC1CCCO1)N1CCN(c2ccc(Cl)c(Cl)c2)CC1 (stereo unspecified) | -1.7% |
| CCN(CC)CCN(C(=O)c1ccc(N2C(=O)CCC2=O)cc1)c1nc2cc3c(cc2s1)OCO3 | -2.1% |
| OCCC1CN(Cc2cccc(OC3CCCC3)c2)CCN1Cc1ccsc1 (stereo unspecified) | -1.7% |
| O=C(CC1SC(=Nc2ccccc2)N(Cc2ccccn2)C1=O)Nc1cccc(Cl)c1 (stereo unspecified) | 3% |
| Cc1ccc(C(=O)COC(=O)CCCC(=O)NC2CCCCC2)cc1[N+](=O)[O-] | -4.3% |
| O=C(NCc1cccs1)C(=O)NCC1OCCCN1S(=O)(=O)c1ccc(F)cc1 (stereo unspecified) | 0.7% |
| O=[N+]([O-])c1ccc(N/N=C2/CCCCC2c2ccccn2)c([N+](=O)[O-])c1 (stereo unspecified) | 4% |
| Cc1no[n+]([O-])c1COc1ccccc1/C=C1\NC(=S)NC1=O | 0.1% |
| Cc1ccsc1C1C(C#N)=C(N)OC2=C1C(=O)CC(C)C2 (stereo unspecified) | -0.4% |
| CCOCCCNC(=O)C(NC(=O)Cc1c[nH]c2ccccc12)c1ccc(OC)cc1 (stereo unspecified) | 2.4% |
| CCN(C(=O)CSc1nc2ccccc2n1CC)C1CCS(=O)(=O)C1 (stereo unspecified) | -1.3% |

| Structure (SMILES) | inhibition |
| --- | --- |
| COc1ccc(Cl)cc1NC(=O)[C@@H]1CCCN1C(=O)c1cccs1 | 1% |
| CC(=O)N/N=C/c1cc2c(cc1[N+](=O)[O-])OCO2 | 2.5% |
| COc1cccc(CN(C)CC(=O)NCc2ccccc2Cl)c1OC | 1.3% |
| O=C(COc1cc(Cl)c(Cl)cc1Cl)NC(=O)NC1CCCC1 | 0.7% |
| CCNC(=O)CC1C(=O)N(c2ccc(F)cc2)C(=O)N1CCc1sccc1C (stereo unspecified) | 3.2% |
| O=C(C(=O)N1CCc2ccccc2C1)c1c[nH]c2ccccc12 | 40.6% |
| CCCCC(CC(C)O)c1n[nH]c(=S)n1-c1ccccc1 (stereo unspecified) | 7.9% |
| CC/C(O)=C1\C(=O)CC(C)(C)CC1=NCCc1nc2ccccc2[nH]1 | -0.3% |
| CSCCC(NC(=O)c1cc([N+](=O)[O-])cc([N+](=O)[O-])c1)c1nc2ccccc2[nH]1 (stereo unspecified) | -6.8% |
| Cc1ccc(C)c(-n2nnnc2SCC(=O)c2c(N)n(C)c(=O)n(C)c2=O)c1 | -2.7% |
| CCn1c(SCC(=O)Nc2nc(C)cs2)nnc1C(C)NC(=O)c1ccccc1 (stereo unspecified) | -5.3% |
| O=C(CCc1ccc(S(=O)(=O)N2CCOCC2)cc1)NN=C1CCCCCCC1 | -2% |
| COc1ccc(C/C(N)=N/OC(=O)c2ccco2)cc1OC | -4.3% |
| COc1ccc(NC(=S)NCCN2CCC(C)CC2)cc1 | -0.4% |
| C/C(=N/NC(=O)CSc1ccccn1)c1ccc([N+](=O)[O-])cc1 | -4.8% |
| COCCn1c(SCC(=O)Nc2ccc3c(c2)CCC3)nc2ccccc2c1=O | -1.3% |
| CCOc1ccc(CCN2C(=O)c3cccnc3C2=O)cc1OCC | 2.6% |
| COc1cc(C(=O)Nc2cc(C(F)(F)F)ccc2-n2cncn2)cc(OC)c1OC | -1.7% |
| CCNS(=O)(=O)c1ccc(NC(=O)c2cncc(Br)c2)cc1 | -1% |
| C#CCCCc1nc2ccccc2c(=O)n1N | -3.7% |
| Cc1ccc(/C(N)=N/OC(=O)COc2ccc(Cl)c(C)c2)cc1 | -6.6% |
| Cc1ccccc1CSCCNC(=O)c1ccc(N(C)S(=O)(=O)c2ccccc2)cc1 | -8.8% |
